KCNK3 inh – human KCNK3 channel inhibition, primary screen; B-score at 10 µM; 340,000 tested, 0.84% active; CHO-KCNK3 thallium flux, FluxOR fluorescence; hits give low values; O14649; AID 602410;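 active means B-score under library mean minus 4 SD, starting fluorescence ratio at most library mean plus 5 SD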;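 further: more negative B-score means stronger inhibition of thallium flux through KCNK3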
Target sequence (O14649 whole entry, looked up): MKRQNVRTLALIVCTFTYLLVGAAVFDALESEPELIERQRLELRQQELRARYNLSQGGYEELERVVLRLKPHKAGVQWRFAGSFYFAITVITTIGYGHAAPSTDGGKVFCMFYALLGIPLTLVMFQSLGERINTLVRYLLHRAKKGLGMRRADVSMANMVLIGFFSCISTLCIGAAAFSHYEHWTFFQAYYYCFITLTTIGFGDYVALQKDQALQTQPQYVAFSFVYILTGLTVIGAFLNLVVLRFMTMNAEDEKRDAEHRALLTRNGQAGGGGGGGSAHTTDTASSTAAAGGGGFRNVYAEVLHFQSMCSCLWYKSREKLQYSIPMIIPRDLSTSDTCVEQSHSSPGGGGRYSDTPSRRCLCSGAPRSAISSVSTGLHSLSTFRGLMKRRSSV
Kir21 block – inhibitors of mouse Kir2.1 inward-rectifier potassium channel; P35561; HEK293-Kir2.1, FluxOR thallium flux fluorescence; hits give low values; B-score at 10 µM; 310,000 tested, 0.85% active; AID 1672;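 active means fluorescence ratio B-score at or below minus 3 SD of library scores, with starting-brightness B-score within 2 SD, cut at about -4.2 in these data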;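 further: channel flux triggered by added potassium and thallium sulfate stimulus; B-score of peak minus minimum fluorescence over baseline after thallium stimulus; more negative B-score means stronger Kir2.1 block with less thallium influx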
ANO1 activ – activators or potentiators of mouse TMEM16A chloride channel | HEK293 TMEM16A/YFP-H148Q/I152L, iodide quench fluorescence; hits give low values | B-score at 10 µM | 340,000 tested, 0.3% active;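 active means fluorescence-ratio B-score plate-corrected deviation score at least 3 library SD below zero, with starting fluorescence score within 5 deviations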;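 further: channel opened by trigger with iodide after compound preincubation; score built on the fluorescence ratio of max minus min over baseline; more negative score means more quench and so TMEM16A activation or potentiation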
TMEM16A inh – blocks the mouse calcium-activated chloride channel TMEM16A. Q8BHY3. HEK293 TMEM16A/YFP iodide influx fluorescence, ionomycin. normalized B-score (activity score, 25-100; higher = stronger inhibition) at 10 µM. 310,000 tested, 1.2% active. AID 588511;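 active means ratio plate-corrected score three or more library SD toward inhibition, starting fluorescence score within five deviations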;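 further: score derived from kinetic fluorescence span divided by baseline fluorescence per well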
KCNK9 inh – blocks the human KCNK9 two-pore domain potassium channel. AID 488922. HEK293 KCNK9, FluxOR thallium flux fluorescence; hits give low values. B-score at 10 µM. 310,000 tested, 1.2% active;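 active means ratio B-score over 3 SD below the library mean, with starting fluorescence within 5 SD of its mean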;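 further: negative B-score means less thallium flux so channel inhibition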
A number is an active result; 0 = inactive; - = no result given. The list is not random: actives were taken first. Their share in the collection is about 3.5%.

SMILES | KCNK3 inh | Kir21 block | ANO1 activ | TMEM16A inh | KCNK9 inh
O=C(CCCOc1ccccc1)NCCc1ccccc1 | 0 | 0 | 0 | 0 | 0
COc1ccc(-c2[nH]ncc2CN2CCC(c3ccncc3)CC2)cc1F | 0 | 0 | 0 | 0 | 0
Cc1ccc(S(=O)(=O)Nc2cccc(S(=O)(=O)Nc3ccccc3C(=O)O)c2)c(C)c1 | 0 | - | 0 | - | -
COc1ccc(CCNCC(O)Cn2c3ccccc3c3ccccc32)cc1OC (configuration not stated) | 0 | -10 | 0 | 0 | 0
Cc1ccc(-c2ccc(=O)n(CC(=O)NCCC(C)C)n2)cc1 | 0 | 0 | 0 | 0 | 0
CC(C)(C)c1ccccc1OCCOCCN1CCCCCC1 | 0 | 0 | 0 | 0 | 0
CCCCC(=O)N1CCN(c2nc3ccc(Cl)cc3s2)CC1 | 0 | 0 | 0 | 25 | 0
O=C(NCCc1ccccc1)c1ccc(CS(=O)(=O)c2ccc(Br)cc2)o1 | 0 | 0 | 0 | 0 | 0
CCC(C)c1ccc(C(C)NC(=S)NC2CCCCC2)cc1 (configuration not stated) | 0 | 0 | 0 | 100 | 0
Cc1ccc(-n2nnnc2-c2cccs2)cc1[N+](=O)[O-] | 0 | 0 | 0 | 0 | 0
COc1c(F)c(F)c(C(=O)Nc2ccc(NC(=O)Cc3ccccc3)cc2)c(F)c1F | 0 | 0 | 0 | 0 | 0
Cc1ccc(-c2nn(-c3ccccc3)cc2CSC(=N)N)cc1 | 0 | -5.8 | 0 | 25 | 0
COc1ccc(Nc2nc(N3CCN(S(C)(=O)=O)CC3)nc3ccccc23)c(OC)c1 | 0 | 0 | 0 | 0 | 0
CN1CCN(NC(=O)Nc2cccc(F)c2)CC1 | 0 | 0 | 0 | 0 | 0
CCOC(=O)N1CCN(Cc2cc(=O)oc3ccc(Cl)cc23)CC1 | 0 | 0 | 0 | 0 | 0
CCOC(=O)C1=C(C)OC(N)=C(C#N)C1c1cccs1 (configuration not stated) | 0 | 0 | 0 | 0 | 0
CCOC(=O)[C@H]1[C@H]2COc3ccc(OC)cc3[C@@H]2N2C(=O)CN(CC3CCCO3)C(=O)[C@@]12C (some centres not stated) | 0 | - | 0 | - | -
N/C(=N\OC(=O)COc1ccc2ccccc2c1Br)c1cccnc1 | - | 0 | - | 25 | 0
COc1ccccc1NC(=O)CSc1nc2ccccc2cc1Cc1ccccc1 | 0 | 0 | 0 | 0 | -7.9
CN(CCNC(=O)c1ccc(CS(=O)(=O)c2ccc(Br)cc2)o1)CCc1ccccc1 | 0 | -4.9 | 0 | 0 | 0
O=C1C(c2ccccc2)C(c2ccccc2)NC(c2ccccc2)C1c1ccccc1 (configuration not stated) | 0 | 0 | 0 | 0 | 0
NC(=O)C1CCN(C(=O)CC(c2ccccc2)c2ccccc2)CC1 | 0 | 0 | 0 | 0 | 0
CCC(CC)NC(=O)CCCSc1nc2ccccc2[nH]1 | 0 | 0 | 0 | 0 | 0
CC1CN(C(=O)c2ccc(-c3cccc(C(F)(F)F)c3)o2)CC(C)O1 (configuration not stated) | 0 | 0 | 0 | 0 | 0
COc1ccc(/C=C/C(=O)NCc2ccccn2)cc1OC | 0 | 0 | 0 | 0 | 0
SMILES | KCNK3 inh | Kir21 block | ANO1 activ | TMEM16A inh | KCNK9 inh
Cc1ccccc1CNS(=O)(=O)c1ccccc1[N+](=O)[O-] | 0 | 0 | 0 | 0 | 0
COc1ccc(NC(=O)CN(C)CC(=O)Nc2ccc(C)c(S(=O)(=O)N3CCCCC3)c2)cc1 | 0 | - | 0 | - | -
Cc1cc(C)nc(NC(=O)/C=C/c2cccs2)c1 | 0 | 0 | 0 | 0 | 0
Cc1cc(-n2cnnn2)cc(C)c1S(=O)(=O)NCCOc1ccccc1 | 0 | 0 | 0 | 0 | 0
Cc1ccc(C)c(S(=O)(=O)N2CCN(C(=O)c3ccc(OCc4c(C)noc4C)cc3)CC2)c1 | 0 | 0 | 0 | 0 | 0
Cc1ccc(-c2csc(=Nc3cccnc3)n2CCCn2ccnc2)cc1C | 0 | -4.53 | 0 | 25 | 0
OC(COc1c(F)cc(Br)cc1F)CN1CCc2ccccc2C1 (configuration not stated) | 0 | -7 | 0 | 0 | 0
CCNC(=S)N1CCC(Cc2ccccc2)CC1 | 0 | 0 | -4.8 | 0 | 0
O=C(Nc1nc(-c2ccccn2)cs1)c1ccc(Cl)s1 | 0 | 0 | 0 | 0 | 0
CCCCC(CC)CNC(=O)C(=O)c1ccccc1NC(C)=O (configuration not stated) | 0 | 0 | 0 | 0 | 0
Cc1cc(C)c(C(=O)CSc2nnc(-c3ccccc3Br)o2)cc1C | 0 | 0 | -5 | - | 0
Cc1cccc(NC(=O)Cn2nnc3ccccc32)c1 | 0 | 0 | 0 | 0 | 0
Cc1ccc(-n2ncc(C(=O)Nc3cc(Cl)cc(Cl)c3)c2C2CCNCC2)cc1C | 0 | -7.3 | 0 | - | 0
COC(=O)c1cccn(CC(=O)c2ccc(Cl)cc2)c1=O | 0 | 0 | 0 | 0 | 0
O=C(Nc1ccc(N2CCOCC2)c(Cl)c1)c1cc2ccccc2o1 | 0 | 0 | 0 | 25 | 0
CC(C)(C)c1cc(Cl)ccc1OCCn1ccnc1 | 0 | -5.6 | 0 | 0 | 0
O=C1C(Nc2ccccc2)=C(N2CCCCC2)C(=O)c2ccccc21 | 0 | 0 | 0 | 0 | 0
CC(OC(=O)Nc1cccc(Cl)c1)C(=O)OC1CCCCC1 (configuration not stated) | 0 | - | 0 | - | -
CC(C)N(C(=O)CSc1ncnc2sc(-c3ccccc3)cc12)C(C)C | 0 | 0 | 0 | 25 | 0
CCC(Cc1ccccc1)NC(=O)CCn1cccc1 (configuration not stated) | 0 | 0 | 0 | 0 | 0
CCc1ccc(O)c(CNCCNCc2cc(CC)ccc2O)c1 | 0 | -11 | 0 | 0 | 0
CCOc1cc(CNC2CCCC2)ccc1OCc1ccccc1Cl | 0 | -4.44 | 0 | 0 | 0
Cc1ccc([N+](=O)[O-])cc1N=Nc1c(-c2ccc([N+](=O)[O-])cc2)[nH]n(C(N)=S)c1=O | 0 | 0 | -5.44 | - | 0
O=C(CC(c1ccccc1)c1ccccc1O)NCCc1ccccc1 (configuration not stated) | 0 | 0 | 0 | 0 | 0
Cc1cccc(CCN=c2c([N+](=O)[O-])nn(-c3ccccc3)n2O)c1 | 0 | -4.3 | 0 | 0 | 0
SMILES | KCNK3 inh | Kir21 block | ANO1 activ | TMEM16A inh | KCNK9 inh
Nc1c(/C=C2/C=CC(=O)C(O)=C2)c(=O)nc2sc(CC(=O)N3CCCCC3)nn12 | 0 | 0 | -5.5 | 0 | 0
COc1ccc(NC(=S)NCCc2ccccc2OC)c(OC)c1 | 0 | -5.65 | 0 | 0 | 0
Cc1ccc(C(C)NC(=S)NCc2ccc(F)cc2)cc1C (configuration not stated) | 0 | -11 | 0 | 0 | 0
O=C(O)CSCC(=O)N(Cc1ccccc1)c1nc(-c2ccccc2)c(-c2ccccc2)s1 | 0 | 0 | 0 | 100 | 0
O=C(CCCn1c(SCC(=O)c2ccc(F)cc2)nc2ccccc2c1=O)NCc1ccccc1 | 0 | 0 | 0 | 25 | 0
CC(=O)Nc1ccc(C(=O)NC(CC(=O)O)c2ccc(Cl)cc2)cc1 (configuration not stated) | 0 | 0 | 0 | 0 | 0
Cc1ccc(-n2c(O)c(/C=N/Nc3ccc(S(=O)(=O)N4CCOCC4)cc3[N+](=O)[O-])c3ccccc3c2=O)c(C)c1 | 0 | 0 | 0 | 100 | 0
CN(C1=C(N2CCCCC2)C(=O)c2ccccc2C1=O)c1ccccc1 | 0 | 0 | 0 | 0 | -15
Cc1cc(-c2ccccc2)nc(Cl)c1C#N | 0 | 0 | 0 | 0 | 0
O=C(CCc1ccc(O)cc1)c1c(O)cc(O)cc1O[C@@H]1O[C@H](CO)[C@@H](O)[C@H](O)[C@H]1O | 0 | 0 | 0 | 0 | 0

Compound activity: PubChem BioAssay, Johns Hopkins Ion Channel Center
